Shown are actives, neighbours in structure and some others; about 8.9% of the full set was active somewhere.
HPGD block: blocks human HPGD enzyme activity; P15428; purified HPGD, NADH fluorescence kinetic, PGE2 substrate; Potency, µM, for the others: at the top dose activity change, negative = inhibition, actives largely listed as inhibitors; 4.3% of 150,000 active; AID 894; active = well fitted inhibition curve with a large enough effect, not every such curve was filed as active; inconclusive = small, poorly fitted or top-dose-only effect, or another doubt; inactive = no such curve, though single readings can be large or run the other way; note: potency is the fitted concentration of half-maximal effect
Target sequence (P15428 whole entry, looked up): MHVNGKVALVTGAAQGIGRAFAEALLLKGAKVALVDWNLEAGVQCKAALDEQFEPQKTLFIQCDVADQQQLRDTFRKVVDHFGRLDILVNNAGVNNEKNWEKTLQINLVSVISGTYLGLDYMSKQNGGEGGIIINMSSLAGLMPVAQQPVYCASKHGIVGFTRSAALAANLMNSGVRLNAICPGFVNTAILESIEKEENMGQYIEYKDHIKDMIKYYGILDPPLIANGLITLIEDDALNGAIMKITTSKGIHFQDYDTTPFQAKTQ
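NADH formation kinetics: reaction with 30 uM PGE2 and 1 mM NAD+ (final), 20 nM enzyme, Tris-HCl pH 8 with Tween 20, after 15 min compound preincubation at room temperature. Fluorescence change, last versus first of five reads.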
NPSR antag: neuropeptide S receptor (human) antagonism, cAMP. 1% of 220,000 active. Q6W5P4. CHO-NPSR cells, cAMP TR-FRET, antagonist mode. Potency, µM (doses to about 38.3 µM), for inactives: top-dose activity change, negative = inhibition, hits mostly inhibitors; note: potency is the fitted concentration of half-maximal effect; nearly all actives have a fitted effect of over 50% in size
ALDH1A1 inh: inhibitors of human aldehyde dehydrogenase 1A1 | Potency, µM (top dose mostly 75.3 µM), inactives show at the top dose activity, negative = inhibition, actives largely listed as inhibitors | AID 1030 | P00352 | Purified ALDH1A1, NADH fluorescence, propionaldehyde substrate | 7.3% of 220,000 active; active = well fitted inhibition curve with a large enough effect, not every such curve was filed as active; inconclusive = small, poorly fitted or top-dose-only effect, or another doubt; inactive = no such curve, though single readings can be large or run the other way;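 note: potency is the fitted concentration of half-maximal effect; plate controls were no enzyme wells and a reference inhibitor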
Target sequence (P00352 whole entry, looked up): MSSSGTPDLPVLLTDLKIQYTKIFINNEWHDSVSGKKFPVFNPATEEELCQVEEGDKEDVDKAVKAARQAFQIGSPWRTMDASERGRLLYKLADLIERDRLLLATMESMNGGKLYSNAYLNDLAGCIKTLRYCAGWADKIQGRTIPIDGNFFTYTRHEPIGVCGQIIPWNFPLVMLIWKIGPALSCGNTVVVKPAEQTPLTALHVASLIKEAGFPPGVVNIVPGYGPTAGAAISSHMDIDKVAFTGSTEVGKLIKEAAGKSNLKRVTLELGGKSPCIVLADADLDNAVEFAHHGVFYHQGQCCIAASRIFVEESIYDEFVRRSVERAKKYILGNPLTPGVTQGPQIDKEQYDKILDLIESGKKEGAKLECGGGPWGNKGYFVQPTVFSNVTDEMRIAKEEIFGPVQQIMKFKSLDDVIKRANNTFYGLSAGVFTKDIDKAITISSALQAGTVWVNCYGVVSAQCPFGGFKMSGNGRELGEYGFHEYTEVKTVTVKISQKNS
IMPase inh: cell-permeable inhibitors of inositol monophosphatase (IMPase) | 120,000 tested, under 10 active | inhibition (IP1 accumulation), % at 46.1 µM | P97697 | CHO-M1 cells, IP1 accumulation, HTRF TR-FRET ratio | AID 901; active = well fitted curve in the direction sought with a large enough effect in the signal ratio, not every such curve was filed as active; inconclusive = small, poorly fitted or top-dose-only effect, or a change in a side signal; inactive = no such curve, though single readings can be large or run the other way; the % refers to the signal ratio;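 note: cells stimulated with carbachol in lithium chloride buffer; plate controls were DMSO basal wells for no effect and reference inhibitor wells for full effect; higher means more IMPase inhibition seen as more IP1 and lower FRET ratio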
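In this qHTS, compounds (final up to 46 uM) act on CHO-M1 cells that are then activated through the M1 receptor with carbachol, in pH 7.4 buffer containing 50 mM LiCl, for 30 min. IP1 accumulation is quantified by the IP-One immunoassay.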
IMPase Li cell: cell-permeable IMPase inhibitors with lithium potentiation | CHO-M1 cells, IP1 TR-FRET (IP-One), carbachol + lithium | Potency, µM (doses to about 59.4 µM), for the others: at the top dose activity, negative = IMPase inhibition, most hits filed as inhibitors | 0.35% of 210,000 active;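 note: IP1 builds up when IMPase is blocked and the TR-FRET signal falls; potency is the fitted concentration of half-maximal effect; plate controls were basal vehicle for no effect and high inhibitor control for full effect; nearly all actives have a fitted effect of over 50% in size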
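Test compounds were applied to CHO-M1 cells previously cultured for 16–30 h at 2000 per well. A small lithium amount accompanied them; after 30 min at 37C, IP1 was quantified by TR-FRET.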
ALOX12 inhib: 12-hLO (ALOX12) enzyme inhibition. Potency, µM (highest dose often 57.1 µM), inactives show at the top dose activity change, negative = inhibition, hits mostly inhibitors. purified 12-hLO, xylenol orange hydroperoxide absorbance. 0.12% of 150,000 active. P18054; note: potency is the fitted concentration of half-maximal effect; nearly all actives have a fitted effect of over 55% in size
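Purified human 12hLO (150 nM), preincubated 15 min with compound, then 40 uM arachidonic acid for 30 min, room temperature, Hepes pH 7.0 with 0.01% Triton X-100. Hydroperoxide detected by ferrous iron/xylenol orange; 573/405 nm absorbance ratio gives reaction progress.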
Starred values were filed as active, the others as inactive; ? = inconclusive; . = no result shown; [ ] = dose if it differs, or a comment. Unless noted, calls come from the whole dose curve; as a rule, active = well fitted curve in the direction sought with a large enough effect; inconclusive = small, poorly fitted or top-dose-only effect, or another doubt; inactive = no such curve, though single readings can be large; an effect the other way counts as inactive or inconclusive. Unless noted, % is set by controls: 0 for no effect and ±100 for the full control effect.

SMILES | HPGD block | NPSR antag | ALDH1A1 inh | IMPase inh | IMPase Li cell | ALOX12 inhib
COc1ccccc1N/C=C/c1onc(C)c1[N+](=O)[O-] | . | -9% | 10% | . | 11% | .
N#CC1=C(SCC(=O)NC2CCCCC2)NC(=O)CC1c1ccco1 (stereo unspecified) | -17% | -18%[46.1 µM] | 11µM* | -3 | 12%[38.3 µM] | 3%
Cc1ccc(S(=O)(=O)/N=C2/NC(=O)/C(=C/c3cccnc3)S2)cc1 | 20µM* | -11%[46.1 µM] | 3% | 8 | -9%[38.3 µM] | 0%
CC(C)(C)c1ccc(-c2nnc3sc(-c4ccncc4)nn23)cc1 | ? | -26%[46.1 µM] | 13µM* | -1 | 26%[38.3 µM] | -1%
Cc1nnc(SCc2ccccc2)[nH]c1=O | . | -5% | 7.1µM* | . | 3% | .
Cc1cc(C)nc(SCCc2ccncc2)n1 | -21% | -10%[46.1 µM] | 25µM* | 8 | 18%[38.3 µM] | -13%
C=CCNC(=O)c1ccccc1CCc1ccccc1 | . | -13% | -3% | . | 0% | .
Cc1sc2nc(CSc3nc4ccccc4s3)[nH]c(=O)c2c1C | . | -35% | 7.9µM* | . | 1% | .
COc1ccc2nc(SCC(=O)Nc3c(C)cccc3C)[nH]c2c1 | -17% | -4%[46.1 µM] | ? | 4 | 4%[38.3 µM] | -4%
CC(=O)Nc1cn(-c2ccccc2)nc1-c1ccccc1 | . | 5% | 2% | . | 0% | .
O=C(NCc1ccco1)c1ccc(S(=O)(=O)N2CCCCC2)cc1 | . | -13% | -8% | . | 7% | .
O=C(NCCCn1ccnc1)c1ccc(Cl)cc1[N+](=O)[O-] | . | 20% | 9% | . | 17% | .
Cn1c(=O)cc(OCCCC(=O)NC2CCCC2)c2ccccc21 | 14µM* | -6%[46.1 µM] | 3% | 4 | -19%[38.3 µM] | -4%
O=S(=O)(CC12C3C4C5C1C2C(Br)(C43)C51OCCO1)c1ccccc1 (stereo unspecified) | -6% | . | 11µM* | . | . | -4%
CN(C)c1ccc(-c2nc(N(C)Cc3ccco3)c3ccccc3n2)cc1 | ? | . | ? | . | 16% | -11%
O=C1CCCc2c1cc(C(=O)Nc1ccc(Cl)cn1)c(=O)n2-c1ccccc1 | -19% | -7%[46.1 µM] | -9% | -7 | 8%[38.3 µM] | -10%
COc1ccc(NC(=O)Nc2sc(=S)n(C)c2C)cc1 | . | -26% | 16µM* | . | 10% | .
O=C(c1ccc(F)cc1)[C@@H]1[C@@H](C(=O)c2ccccc2)[C@@]2(C(=O)Nc3ccccc32)[C@H]2c3ccccc3C=CN12 | -19% | -43% | 20µM* | 17 | 14% | -18%
COc1ccc(-c2csc(Nc3ccc(C)cn3)n2)cc1 | . | -12% | 24µM* | . | -1% | .
COC(=O)c1c(NC(=S)NN2CCOCC2)sc2c1CCCC2 | . | ? | ? | . | 8% | .
COc1cc(/C=C2/C(=O)CNC2=O)ccc1O | . | 3% | 13µM* | . | 44% | .
S=C(Nc1ccc(Oc2ccccc2)cc1)NC1CCCCCC1 | -14% | -31% | ? | -8 | 22% | ?
COc1ccccc1N=C1SCC(=O)N1c1ccccc1OC | ? | 5% | 20µM* | . | -2% | -3%
Cc1cccc2c1[nH]c1nc(N/N=C\c3ccco3)nnc12 | -7% | ? | -16% | 1 | 0% | 5%
Cc1cc2c(ncn2Cc2ccccc2)c([N+](=O)[O-])c1C | 20µM* | -14%[46.1 µM] | ? | 6 | 27%[38.3 µM] | -3%
SMILES | HPGD block | NPSR antag | ALDH1A1 inh | IMPase inh | IMPase Li cell | ALOX12 inhib
CC(=O)N/C(=C/c1ccccc1)C(=O)N1CCCCC1 | . | 1%[46.1 µM] | ? | -6 | . | 0%
COc1ccc2c(c1)C(C1=C(O)CC(C)(C)CC1=O)C1=C(CC(C)(C)CC1=O)O2 (stereo unspecified) | -9% | -13%[46.1 µM] | -3% | 14 | 9%[38.3 µM] | 6%
Cc1ccc(NC(=O)COC(=O)c2ccc([N+](=O)[O-])o2)cc1S(=O)(=O)N1CCCCC1 | . | 9% | 25µM* | . | 4% | .
CC(=O)Nc1ccc(NS(=O)(=O)c2ccc(-c3csc(C)n3)s2)cc1 | . | 7% | 0% | . | . | .
S=C(N/N=C/c1cccs1)NC1CC2CCC1C2 (stereo unspecified) | . | 45% | 18µM* | . | . | .
COc1cccc(N2C(=O)C3CCCN3C2c2ccc(N(C)C)cc2)c1 (stereo unspecified) | -12% | 1%[46.1 µM] | 1µM* | 5 | 4%[38.3 µM] | 5%
O=C(NC1CCCCCC1)C(=S)N1CCOCC1 | . | 4% | 10µM* | . | 4% | .
COc1cc(/C=C2\C(=O)N(CCC#N)N=C2C)c(Br)cc1OC(C)C | 8.9µM* | -2%[46.1 µM] | -8% | -16 | -4% | -4%
CCCC(=O)OCCNc1cc(SCCC(=O)OC)c2nonc2c1[N+](=O)[O-] | 28µM* | -1%[46.1 µM] | 10µM* | 13 | 17% | -11%
Cc1cc(NC(=O)c2ccc3c(c2)C(=O)N(Cc2ccccc2)C3=O)no1 | . | -17% | -1% | . | -22% | .
Cc1ccc(CN2CCN(/N=C/c3ccc(C(=O)O)cc3)CC2)c(C)c1 | . | -22% | ? | . | 3% | .
COc1ccc(O)c(/C=N/Nc2nc(Nc3ccccc3)nc(-n3nc(C)cc3C)n2)c1 | -14% | 1.3µM* | 7% | 4 | 1%[38.3 µM] | -6%
COc1ccc(C2C(C(C)=O)=C(O)C(=O)N2CCCn2ccnc2)cc1 (stereo unspecified) | -26% | -3%[46.1 µM] | 1% | 1 | -14%[38.3 µM] | -4%
CCOC(=O)CCN1C(=O)[C@H]2[C@@H]3[C@H](O)C=CC(=O)[C@H]3CC[C@H]2C1=O | . | . | -2%[13.5 µM] | . | . | .
COCC(C)NC(C(=O)Nc1cccc(C(C)=O)c1)c1ccccc1 (stereo unspecified) | . | 8% | 14µM* | . | 13% | .
COc1cccc(Nc2ncc3nc(CCc4ccccc4)c(=O)n(C[C@H]4CCCO4)c3n2)c1 | ? | . | 25µM* | . | 16% | -6%
COC(=O)c1ccc(NC(=O)CN2CCN(S(=O)(=O)c3cc(Cl)ccc3OC)CC2)cc1 | -31% | -8%[46.1 µM] | 2µM* | 2 | 21% | -4%
Cc1ccccc1OCC(=O)Nc1ccc2c(c1)Cc1ccccc1-2 | . | -21%[46.1 µM] | -16% | 2 | . | -12%
O=C(C1CC1)N1CCN(C(c2ccccc2)c2ccccc2)CC1 | -6% | -26%[46.1 µM] | 1.1µM* | 7 | 42%[38.3 µM] | 7%
Cn1c(=O)c2c(nc(CN3CCN(C(=O)c4ccco4)CC3)n2Cc2ccc(Cl)cc2)n(C)c1=O | -6% | -20%[46.1 µM] | 14µM* | 9 | 9%[38.3 µM] | -4%
COC(=O)/C=c1/s/c(=C(/C#N)C(=O)N2CCCCC2)n(-c2ccccc2)c1=O | -13% | -3% | -11% | -13 | -1% | 0%
O=C(CC1C(=O)NCCN1Cc1ccc(F)c(F)c1)NCCCn1ccnc1 (stereo unspecified) | . | -16% | -10% | . | 7% | .

Source: PubChem
